PubChem BioAssay (NCATS)
Results filed as inconclusive are left out. Activity calls are given as the source filed them. Calls come from the whole dose curve; as a rule, active = well fitted inhibition curve with a large enough effect; inconclusive = small, poorly fitted or top-dose-only effect; inactive = flat fitted curve, though single readings scatter.

Assays:
Assay in all cases: qHTS profiling for inhibitors of Plasmodium falciparum proliferation (AID 504749); note: nearly all actives have a fitted effect of over 60% in size
Conditions in all cases: P. falciparum in erythrocytes, SYBR Green DNA, 72 h; series mostly up to 12.8 µM
ATS95 = test system: ATS95
Method in brief: (§1)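 SYBR Green fluorescence of parasite DNA, read after lysis and overnight dark incubation, measured growth over 72 h in erythrocyte culture at 0.3% parasitemia and 2.5% hematocrit. Data normalised to DMSO and 0.29 uM artemisinin, with plate-drift correction.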

CP192 = test system: CP192
Method in brief: as §1

CP211 = test system: CP211
Method in brief: as §1

CP260 = test system: CP260
Method in brief: as §1

CP262 = test system: CP262
Method in brief: as §1

CP268 = test system: CP268
Method in brief: as §1

CP305 = test system: CP305
Method in brief: as §1

CP325 = test system: CP325
Method in brief: as §1

CP329 = test system: CP329
Method in brief: as §1

DIV30 = test system: DIV30
Method in brief: as §1

P93_24 = test system: P93_24
Method in brief: as §1

P94_40 = test system: P94_40
Method in brief: as §1

PC15 = test system: PC15
Method in brief: as §1

PC26 = test system: PC26
Method in brief: as §1

TAB109 = test system: TAB109
Method in brief: as §1

TAB165 = test system: TAB165
Method in brief: as §1

W2 = test system: W2
Method in brief: as §1

CP266 = test system: CP266
Method in brief: as §1

DIV17 = test system: DIV17
Method in brief: as §1

Dd2 = test system: Dd2
Method in brief: as §1

Measured: Potency
Potency is the fitted concentration of half-maximal effect.

C[C@H](N[C@@H](C)COc1ccccc1)[C@H](O)c1ccc(O)cc1
active: W2 4.55 µM
not listed: CP266 | DIV17 | Dd2
inactive: all other assays above

CO[C@]1(NC(=O)[C@H](C(=O)O)c2ccc(O)cc2)C(=O)N2C(C(=O)O)=C(CSc3nnnn3C)CO[C@H]21
inactive: all assays above

CCN[C@@H]1CN(CCCOC)S(=O)(=O)c2sc(S(N)(=O)=O)cc21
not listed: P94_40
inactive: all other assays above

CO[C@H]1[C@@H](OC(N)=O)[C@H](O)[C@@H](Oc2ccc3c(O)c(NC(=O)c4ccc(O)c(CC=C(C)C)c4)c(=O)oc3c2C)OC1(C)C
not listed: W2 | CP266
inactive: all other assays above

Cc1cccc(CN2CCN([C@@H](c3ccccc3)c3ccc(Cl)cc3)CC2)c1
active: W2 3.22 µM
inactive: CP211 | CP262 | CP266 | CP268 | CP305 | CP325 | CP329

CN1CCO[C@H](c2ccccc2)c2ccccc2C1
inactive: CP192 | CP211 | CP260 | CP262 | CP266 | CP305 | CP329 | PC15 | PC26
active: W2 2.03 µM

Cc1cccc(C)c1NC(=O)[C@H](C)N
inactive: ATS95 | CP260 | Dd2 | P93_24 | P94_40 | PC15 | TAB109 | TAB165 | W2

CCOC(=O)O[C@@H](C)OC(=O)[C@@H]1N2C(=O)[C@@H](NC(=O)[C@@H](N)c3ccccc3)[C@H]2SC1(C)C
active: W2 5.73 µM
not listed: CP192
inactive: all other assays above

CCN(CCCCOC(=O)c1ccc(OC)c(OC)c1)[C@@H](C)Cc1ccc(OC)cc1
inactive: CP211 | CP266 | CP268 | CP325 | DIV30 | Dd2 | P93_24 | PC15 | TAB165

Cc1ccsc1/C=C\C1=NCCCN1C
inactive: all assays above

CC[C@H](Cc1c(I)cc(I)c(N)c1I)C(=O)O
not listed: W2
inactive: all other assays above

CCOC(=O)Oc1c(OC)cc(C(=O)O[C@H]2C[C@H]3CN4CCc5c([nH]c6cc(OC)ccc56)[C@@H]4C[C@H]3[C@@H](C(=O)OC)[C@@H]2OC)cc1OC
active: CP260 2.51 µM | DIV17 5.73 µM | DIV30 7.21 µM | P93_24 3.98 µM | PC26 5.73 µM | TAB109 3.55 µM | TAB165 3.55 µM | W2 2.56 µM

C#C[C@]1(O)CC[C@@H]2[C@H]3CCC4=CCCC[C@@H]4[C@@H]3CC[C@@]21C
inactive: all assays above

CCN(CC)CCOC(=O)[C@@H](Cc1cccc2ccccc12)C[C@@H]1CCCO1
active: W2 2.28 µM
not listed: ATS95 | CP192 | PC26 | DIV17 | Dd2
inactive: all other assays above

CCN1CCC[C@@H](OC(=O)C(c2ccccc2)c2ccccc2)C1
inactive: ATS95 | CP192 | CP211 | CP260 | CP262 | CP266 | CP268 | CP305 | CP329
active: W2 1.44 µM

C[C@@H](CNC1CCCCC1)OC(=O)c1ccccc1
active: DIV17 4.55 µM | Dd2 4.47 µM | P93_24 3.16 µM | P94_40 3.55 µM | PC26 5.73 µM | TAB109 3.55 µM | W2 2.28 µM
inactive: CP192 | CP211 | CP262 | CP266 | CP329

Clc1ccc(CC[C@H](Cn2ccnc2)Sc2c(Cl)cccc2Cl)cc1
active: CP329 6.42 µM | DIV17 4.05 µM | DIV30 5.73 µM | Dd2 3.55 µM | P93_24 2.24 µM | PC26 4.55 µM | TAB165 1.26 µM | W2 2.03 µM
